Source: PubChem BioAssay AID2289 (National Center for Advancing Translational Sciences (NCATS), 2010)
Hit rate of the full screen: of about 340,000 compounds, about 3,300 (0.97%) were called active. About 9% were inconclusive and are not listed. Calls follow the shape of the dose curve; as a rule, active = well fitted inhibition curve with a large enough effect; inconclusive = small, poorly fitted or top-dose-only effect, or effect the other way; inactive = flat fitted curve, though single readings scatter. Some of the results follow.

assay: qHTS Assay for Modulators of miRNAs and/or Inhibitors of miR-21; conditions: HeLa miR-21-FLuc reporter, luciferase luminescence, 48 h; actives lower the signal; also: nearly all actives have a fitted effect of over 55% in size
Procedure, shortened: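 Luminescence from a firefly luciferase reporter carrying a miR-21 binding site downstream, stably expressed under a CMV promoter in HeLa cells that make miR-21 endogenously, reports miRNA modulation after 48 h compound exposure up to approximately 40uM final.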
Potency is read from the fitted curve at half-maximal effect.

Potency, active:
Cc1cccc(C)c1NC(=O)/C(C#N)=C/c1ccc(-c2ccc(C(=O)O)cc2)o1 2.07 µM
COc1ccc(/C(N)=N/OC(=O)c2ccco2)cc1OC 1.85 µM
O=C(CSc1nnc2ccc3ccccc3n12)c1ccc(F)cc1 9.27 µM
CN(C)c1ccc(/C=C/c2nnnn2-c2ccccc2)cc1 1.65 µM
COc1ccc(Cl)c2c1[nH]c1nc(SCc3ccccn3)nnc12 1.65 µM
O=C(NCCN1CCOCC1)c1cc(-c2ccccc2)on1 18.5 µM
Cc1snc(SCC(=O)c2ccc(F)cc2)c1C#N 4.65 µM
COC(=O)Nc1nnc(/C=C/c2ccc(OC)cc2)s1 4.14 µM
O=C(CSc1cccs1)Nc1cccc2ccccc12 10.4 µM
CCCCOC(=O)Nc1ccc(C(C)C)cc1 11.7 µM
CCN(CC)S(=O)(=O)c1cc(C(=O)Oc2cccc(-c3cnc4ccccc4n3)c2)ccc1Br 1.85 µM
Cc1cccc(-n2nnc(-c3nc(-c4cccs4)no3)c2N)c1C 0.0927 µM
Cc1ccc(/C=N/n2c(C)nc3ccccc3c2=O)s1 6.56 µM
Cc1ccc2cc(CCNC(=O)c3ccco3)c(=O)[nH]c2c1 5.85 µM
C=CCn1c(NCc2ccc3c(c2)OCO3)nc2ccccc21 9.27 µM
Cc1cccc(C(=O)OCC(=O)c2ccc3c(c2)OCO3)c1O 1.85 µM
Cc1ccc(OCCn2c(=O)n(C)c3ccccc32)cc1 7.36 µM
CCCOc1ccc(/C=N/Nc2ccc(C(=O)O)cc2)c(OCCC)c1 16.5 µM
Clc1ccccc1/C=C/c1nc(-c2cccnc2)no1 0.656 µM
CC(C)(CO)NC(=O)c1ccc2c(c1)C(=O)c1ccccc1-2 5.21 µM
CSc1ccccc1OCc1cc(C(=O)N(C)Cc2ccncn2)no1 8.26 µM
Cc1cc(C)c(C#N)c(SCC(=O)Nc2ccc3c(c2)OCO3)n1 3.29 µM
O=C(NC1CCCCC1)c1cc(-c2cccs2)on1 2.93 µM
O=C(Nc1cc2c(cc1Cl)OCCO2)c1ccco1 6.56 µM
COC(=O)c1c(-c2cccnc2)csc1NC(=O)c1cc(C)on1 2.07 µM
Oc1cccc(-c2nc3ccc4ccccc4c3c3c2CCC3)c1 5.21 µM
COc1ccccc1NC(CC(=O)c1ccccc1)C(=O)OCC(=O)c1ccc(C)cc1 (stereo not drawn) 1.47 µM
C/C(=N\Nc1ccc(Cl)c(C(=O)O)c1)c1ccccn1 16.5 µM
O=C(O)c1ccc(N/N=C/C=C/c2ccccc2[N+](=O)[O-])cc1 4.65 µM
Cc1ccc(C(=O)Cn2nnc3ccccc32)cc1C 1.31 µM
CCC(=O)Nc1ccc(-c2csc(C)n2)cc1 7.36 µM
COc1ccccc1N1CCN(/N=C\c2ccccc2)CC1 10.4 µM
O=C(Nc1ncccc1Cl)C1COc2ccccc2O1 (stereo not drawn) 4.65 µM
CNc1nc(-c2ccc3c(c2)CCN3C(=O)c2ccccc2C)cs1 4.65 µM
COc1cc(Cl)ccc1OCc1cc(C(=O)N(C)CC2CCCCO2)no1 (stereo not drawn) 10.4 µM
CC(=O)c1c(C)nc(Nc2nc3ccccc3s2)nc1C 0.736 µM
COc1cc(C)ccc1OCc1cc(C(=O)N(C)CCCN2CCOCC2)no1 6.56 µM
Cc1ccnc(SCC(=O)N2CCc3ccccc32)n1 7.36 µM
Cc1ccc(C(=O)/C=C/c2ccc3c(c2)OCCO3)c(O)c1 18.5 µM
O=C(COc1ccc(Cl)cc1Cl)NCc1ccco1 16.5 µM
CN1CCN(c2ccc(NC(=O)c3cc4ccccc4o3)cc2)CC1 0.927 µM
Cc1ccc(-c2nc3ccccc3s2)cc1NC(=S)NC(=O)/C=C/c1ccco1 10.4 µM
O=C(CCSc1ccccc1Cl)Nc1cccc([N+](=O)[O-])c1 11.7 µM
c1cn2c(NC3CCCC3)c(-c3ccc(N4CCOCC4)cc3)nc2cn1 6.56 µM
Clc1ccc2c(c1)[C@H]1OCC[C@H]1[C@@H](c1ccco1)N2 5.85 µM
Cc1cccnc1Nc1nc(-c2ccc(O)c(O)c2)cs1 4.65 µM
Cc1ccccc1-c1nnc(SCC(=O)N(C)c2ccccc2)o1 16.5 µM
CCOc1ccc(N=C/C=C/c2ccccc2)c(O)c1 3.29 µM
CCC(=O)N1CCC(c2ccc(OC)cc2)=N1 13.1 µM
Cc1ccccc1Cn1nnc(-c2ccc3c(c2)OCO3)n1 16.5 µM
CCCn1c(SCc2nc3ccccc3s2)n[nH]c1=O 6.56 µM
Cc1ccoc1C(=O)Nc1cccc(Oc2ccccc2)c1 3.29 µM
COc1ccc(-c2cc3ccc(OCC(C)=O)cc3oc2=O)cc1 0.656 µM
Cc1ccc(-c2cc(=O)c3cc(Cl)ccc3[nH]2)cc1 0.369 µM
CNC(=O)c1sc2nc(-c3ccc(OC)cc3)cn2c1C 0.736 µM
Cc1cc(C(=O)Nc2nc3ccc(Cl)cc3s2)nn1C 0.927 µM
O=C(N/N=C/c1cccs1)c1c[nH]c2ccccc12 7.36 µM
Cc1ccc(NC(=O)c2ccc(=O)[nH]n2)cc1C 6.56 µM
CCOc1cc(-c2nc3ccccc3s2)ccc1O 9.27 µM
O=C(O)c1ccc(-c2nc(-c3ccccc3)cs2)cc1 2.61 µM
O=C(Nc1ccc(F)cc1F)c1ccc2ncsc2c1 13.1 µM
c1ccc(N2CCN(c3cnc4ccccc4n3)CC2)cc1 1.04 µM
CC(=O)c1ccc(N2CCc3ccccc3C2)c([N+](=O)[O-])c1 9.27 µM
Clc1ccc2oc(-c3ccccc3)cc(=NCCCN3CCOCC3)c2c1 4.14 µM
Cn1c(NC(=O)CCc2ccccc2)cc(=O)n(C)c1=O 3.69 µM
CCCCOc1ccc(-c2cnc3ccccc3n2)cc1 0.656 µM
O=C(Nc1ccccc1)c1ccc(-c2ccccc2)s1 1.85 µM
CCC(=O)Nc1cc(C(=O)OCC(=O)c2ccccc2)ccc1C 1.85 µM
CSc1ccccc1OCc1cc(C(=O)N(C)Cc2nonc2C)no1 8.26 µM
S=c1[nH]nc(-c2ccc(Cl)cc2Cl)n1-c1ccccc1 5.21 µM
COc1ccccc1N=c1oc2cc(O)ccc2cc1C(=O)NCC1CCCO1 (stereo not drawn) 9.27 µM
CC(=O)N1N=C(c2ccc(C)cc2)CC1c1ccco1 (stereo not drawn) 16.5 µM
Cc1cc(Cl)c2oc(C(=O)N(C)C(C)c3ccccn3)c(C)c2c1 (stereo not drawn) 14.7 µM
Cc1ccc2oc(C(=O)NCCCN3CCOCC3)c(C)c2c1 2.93 µM
CCN(CC)CCCNC(=S)Nc1ccc(Br)cc1 2.93 µM
CCCCN(C(=O)Cc1cccs1)c1nnc(-c2cccnc2)s1 14.7 µM
Cc1ccc2cc(/C=N/Nc3ccc(C(=O)O)cc3)c(Cl)nc2c1 2.07 µM
CC1=NN(C(=O)c2ccoc2C)C(O)(C(F)(F)F)C1 (stereo not drawn) 10.4 µM
O=C(Nc1ccc(Cl)cc1)c1ccc(-c2ccccn2)s1 0.736 µM
CC(=O)Nc1cccc(C(=O)N/N=C/c2ccccc2F)c1 2.07 µM
COCCCNC(=O)c1ccc2nc(Cc3ccc(OC)cc3)oc2c1 9.27 µM
O=C(Nc1cc2c(cc1Cl)OCCCO2)c1ccco1 3.69 µM
CCn1c(C)cc(C=C2C(=O)c3ccccc3C2=O)c1C 13.1 µM
O=C(N/N=C/c1ccccc1[N+](=O)[O-])c1cccs1 2.93 µM
O=C(COc1ccccc1[N+](=O)[O-])Nc1ccc(Br)cc1 3.29 µM
COc1ccc(N/C=C/C(=O)c2ccc(Cl)cc2)cc1 1.04 µM
O=C(Cn1cnc2ccccc2c1=O)c1ccc2ccccc2c1 7.36 µM
C=CCn1c(SCC(=O)NCC)nnc1-c1cc2c(s1)CCC(CC)C2 (stereo not drawn) 7.36 µM
CCC(=O)Nc1cc(C(=O)OCC(=O)c2ccccc2Cl)ccc1C 10.4 µM
C(#Cc1ccccc1)Cn1nnc2ccccc21 13.1 µM
COc1ccc(C(=O)/C=C/c2ccc(OC)cc2OC)c(O)c1 6.56 µM
O=C(c1ccc(-c2ccc(Cl)cc2Cl)o1)N1CCOCC1 7.36 µM
C#Cc1cccc(NC(=O)CSc2nnc(-c3ccc(C(F)(F)F)cn3)o2)c1 4.14 µM
Cc1cccc(OCC(=O)O/N=C(\N)c2ccccn2)c1C 6.56 µM
COc1ccc(-c2c(C)c3ccc(O)cc3oc2=O)cc1 9.27 µM
O=C(O)c1cccc(N/N=C/C2=C(Cl)c3cc(Cl)ccc3SC2)c1 0.261 µM
COc1ccccc1/C=C/C=N/Nc1cccc(C(=O)O)c1 0.185 µM
CCOc1ccc2cc(C#N)c(SCC(=O)N3CCOCC3)nc2c1 1.17 µM
COc1ccc(C2=NN(C(C)=O)C(c3cccs3)C2)cc1OC (stereo not drawn) 8.26 µM
O=C(Nc1cccc2ccccc12)N1N=CCC1c1ccccc1 (stereo not drawn) 6.56 µM
COc1ccc2oc(=N)c(C(=O)Nc3ccccc3Cl)cc2c1 0.414 µM
CCn1c(NCc2ccc3c(c2)OCO3)nc2ccccc21 16.5 µM
C/C(=N\NC(=O)c1nn(C)cc1Br)c1ccc(NC(=O)c2ccncc2)cc1 18.5 µM
Cc1ccc2c(C)c(C(=O)N3CCCC(C(N)=O)C3)oc2c1C (stereo not drawn) 13.1 µM
O=[N+]([O-])c1ccccc1OCCCn1cnc2ccccc21 2.93 µM
CNc1ccccc1C(=O)OCC(=O)c1ccccc1 16.5 µM
Cc1c(/C=C/C(=O)c2ccccc2O)cnn1C 3.69 µM
CCOc1ccc(-c2cn(-c3ccc(OC)cc3)c(SC)n2)cc1 2.93 µM
